Laboratory results taken from the supplement of paper PMC3334620.
In all, about 33,000 sequences were measured (“E-score (-0.5 to 0.5)”: median about -0.036, highest 2% from about 0.37 on). The list comes from a sample in which the highest values are over-represented; it also holds similar and randomly drawn sequences.

target: T1, Yer064c (UniProt P40041); test: PBM E-score (8-mer binding enrichment) (E-score (-0.5 to 0.5)); higher = stronger / more preferred TF binding; settings: protein concentration: 200 nM; construct: GST-full length
T1 sequence: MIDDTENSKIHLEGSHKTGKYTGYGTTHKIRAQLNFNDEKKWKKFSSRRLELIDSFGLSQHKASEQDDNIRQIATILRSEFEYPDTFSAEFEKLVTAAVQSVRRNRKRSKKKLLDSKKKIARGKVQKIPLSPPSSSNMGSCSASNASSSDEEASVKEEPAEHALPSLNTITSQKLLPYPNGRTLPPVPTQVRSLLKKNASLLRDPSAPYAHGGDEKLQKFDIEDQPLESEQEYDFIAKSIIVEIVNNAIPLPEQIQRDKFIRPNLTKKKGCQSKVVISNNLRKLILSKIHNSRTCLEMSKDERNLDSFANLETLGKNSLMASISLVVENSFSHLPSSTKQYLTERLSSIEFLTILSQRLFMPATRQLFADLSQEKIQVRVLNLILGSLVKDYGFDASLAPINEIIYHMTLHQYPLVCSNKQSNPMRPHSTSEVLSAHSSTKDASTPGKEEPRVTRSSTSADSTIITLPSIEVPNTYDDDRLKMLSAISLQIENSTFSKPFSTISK
Procedure: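 Universal 'all 10-mer' protein binding microarrays (Agilent AMADID 015681) probed with GST-tagged S. cerevisiae TFs (full-length or DBD) made by in vitro transcription/translation (PURExpress), about 100-200 nM. Bound TF was detected with fluorescent anti-GST. Each ungapped 8-mer (which stands for itself and its reverse complement) is scored by the PBM enrichment score (E-score), a modified Wilcoxon-Mann-Whitney statistic from -0.5 to +0.5, computed with the Universal PBM Analysis Suite. Scale: above 0.35 generally sequence-specific binding.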

Sequence	PBM E-score
ACACACGG	0.0742
GCGTAGAA	-0.12
CGTAATTA	-0.00543
TCTAGTAA	-0.0245
CCTGGGAC	-0.363
GGAGTCTA	0.172
TGTCAACA	-0.18
AGGATCGG	-0.209
AAGCATAT	0.0236
ACATCCCT	-0.0971
ACGGTATG	-0.0999
CGTCTTAA	-0.00451
ATGGTTAA	0.391
GAATCACA	0.439
CAGTCAGG	0.333
AAGTGATG	0.0804
CGTCACTA	0.0406
AATGAGAC	0.257
ATCCATTC	0.0758
GGTCAACC	-0.0162
ATCCGGAC	-0.228
ATTCATGC	0.137
AGAATCGC	0.127
GACTAATC	0.439
AAGTGCAG	0.0456

Sequence	PBM E-score
CGAGTCAC	0.477
AAGGAACG	-0.167
ATTGGATC	-0.0186
ACAGTCAT	0.453
GGGACACA	0.0557
CAAACGAC	0.0734
CAAACAGA	0.0255
TAGTGCGA	-0.0974
CAGTAAAG	0.0694
AGTCTTCA	0.408
AGTCTTAC	0.415
AGGCTACG	-0.232
GAATAGCC	-0.0409
GACTATCA	0.394
ATGTCAGC	-0.0283
AAGGAGTA	0.0121
GACTATCC	0.404
ATTCAGAA	0.139
ATAGAACC	0.0363
AACTCAGC	0.022
AGTGACTA	0.469
TAATCAAA	0.315
CAAGACTC	0.429
GACTAGGA	0.376
CAAAACTC	-0.0536

Sequence	PBM E-score
CGACTGCA	0.253
AATCAAGG	0.245
AATCAATC	0.301
AAAGACCA	-0.029
GTTCAAGA	0.0547
AAGGACTT	0.0394
ATTACTCA	0.329
CGTCATTA	-0.0609
AATGAGTG	0.249
AGACATAT	0.137
CCTTAGCG	0.0566
CCAATCAG	0.0381
ACGCGAGC	-0.0659
CTGGGCTA	-0.161
AGTCAACA	0.441
CGCAGTCA	0.422
GTAGTCCA	0.262
ATATCTAA	0.128
GTGATTAA	0.452
CACTCCGC	-0.0571
CATCCGAA	0.123
CCTTCTAG	-0.244
AGGTCTTA	0.0474
CTCGAGTC	0.37
ATACTCAC	0.312

Sequence	PBM E-score
AAGGTAGA	-0.209
AATAGTCG	0.346
CAGTCCCC	-0.225
GATTTACC	0.00206
CCGCCTAC	-0.132
AGGCATTG	-0.171
AAGTCACG	0.433
GACGGTAA	-0.284
CGGTCATA	-0.0954
CGAATCAA	0.272
CAAAGTCC	-0.222
CATCCTAA	0.0625
ACGCGACT	0.376
TAGTCATA	0.489
AATTATGA	0.248
ATAATCTC	0.137
AAGGCTGT	-0.161
GCACTGAC	0.131
TCGAGTCA	0.471
TCGTAGCA	0.128
GCCTATCC	-0.207
ATAGAGTG	0.00994
TGAGCTAA	0.189
ACGGATTA	0.1
ACGACTAT	0.401

Sequence	PBM E-score
ACGGCGGA	-0.0257
ATTTAGTA	0.253
GGTCACCA	0.036
GCTTTCAA	0.0808
GTAGTCAA	0.445
AACGACAC	-0.105
CTCACAAA	0.232
ATGGGGAC	-0.14
GGTGGCTA	0.181
CTATAGCC	-0.0342
CCGCTTAC	0.026
TGAGTCCA	0.397
AAAAACCC	-0.204
AGTCGCAG	0.367
AGAGGTGC	-0.25
GCCCCCAC	-0.265
GACTACTC	0.427
GAATGAGA	0.0143
ACTCATTC	0.394
CTTCATGC	-0.12
CACTCGAC	-0.0515
ACGAAGGG	-0.192
CTTCTGTA	-0.0492
ACTGCGAC	0.228
ACGGATAA	-0.0519

Sequence	PBM E-score
AGTACCAC	0.0908
TCAAAGCA	0.0603
ATGTAACG	-0.038
AAAGTCCT	0.0605
CCGACTAA	0.358
GCTCGCAC	-0.24
AATAGGCT	-0.0339
CAGGTTGA	0.0225
AGACTAAT	0.389
AACTCTAC	-0.212
AAGACACG	-0.0488
GAAGAGTC	0.426
AAACTAAG	0.175
CATAACCA	0.071
AAGACAAT	-0.0159
CGAGACTC	0.369
GAGACGAA	-0.0519
AATGCGTA	0.00743
ATTAGTTA	0.153
AAGCCAGC	-0.181
AGGTAGGG	-0.121
AATCACTG	0.375
CTGAATCA	0.455
TGATTCCA	0.398
CAGAATCA	0.349

Sequence	PBM E-score
AGTCATTC	0.482
AGTCATGA	0.485
CGTCACGA	-0.0925
GTGGCAAC	-0.295
CAATAGTA	-0.0839
TCTCCCCA	-0.153
CCTCACCC	-0.213
GTAGTAAC	0.0921
AGGGATAG	-0.255
CTAGTCTA	0.205
CTCTCGGA	0.144
AGTCACTA	0.469
GAGACTAC	0.36
TAGGCGAA	-0.0147
AACTCGCC	-0.0941
CCTGGAAG	-0.1
AAGACTCT	0.425
AGTTTAGG	0.0907
AGCATTAA	0.0916
CAAGACTG	0.175
GTGTTCAA	0.0916
GCTTGCCC	-0.427
CAGGGGCC	-0.269
CCCCTGAC	0.173
CGCAAGGA	-0.167

Sequence	PBM E-score
AGGAGCGC	-0.205
TCGGATCA	-0.0516
GCAGATGC	-0.257
AAGTCGCA	0.257
AGCCCCCT	-0.382
CGGTGCAG	-0.0907
GCGACTAC	0.391
CGAGTCGA	0.271
TCCCAAGA	0.0948
AGGACTAA	0.405
AACAGTCT	0.204
CCTGACAA	-0.124
TGAGTCAA	0.489
AATGAATG	-0.0293
CCGTCACA	-0.22
AGAGAGTG	-0.104
GGGACTTA	-0.0167
AACGTATT	-0.12
CGGTCATC	-0.108
GCCAATAC	-0.222
CACTATGC	0.0417
CCCGGCGG	-0.182
TACCTGGA	0.0309
CAAGCCAG	-0.139
CGAGCAGA	-0.0955

Sequence	PBM E-score
CCGTCCTC	-0.281
CACTTTGA	0.184
AACTACTA	-0.0232
CATAATCG	0.109
GCAGTCCA	0.123
ATGAATCC	0.253
ATACCATG	0.061
ACTCATGC	0.378
AGCAACTG	-0.155
CCGTCTCA	0.0264
CCTCATGA	0.16
AGACTCAT	0.467
ATGTCTCG	0.17
GGTACTCA	0.381
GTTCTATA	-0.0345
GACCCTGC	-0.262
CGACTACA	0.351
GACAGTCC	0.0581
CCCGTGCC	-0.103
